The panel holds about 83,000 compounds, 20% with a hit somewhere; the sample as a whole holds those more often.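 Each cell line was grown in a 96-well plate and treated with one concentration of compound for 48 hours. Values below 10 were considered active.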 Activity calls are given as the source filed them.

In the assay the test system is MDA-MB-468 breast. The assay can be described thus: NCI-60 one-dose screen, 48 h (100 = growth as untreated, 0 = no growth, -100 = all killed). The following applies: 10 µM unless noted.
`C=C1c2c(C)nn(-c3ccc(C#CCOC4OC(CO)C(O)C(O)C4O)cc3)c2N(C)C23C[C@H]1C1(C)c4c(C)nn(-c5ccc(C#CCOC6OC(CO)C(O)C(O)C6O)cc5)c4N(C)C(C)(C[C@H]12)C3` (some centres not stated): the growth is -16.4% (active). With `CC(C)(O)CC(=O)NCCn1ccc2ncnc(Nc3ccc(Oc4cccc(C(F)(F)F)c4)c(Cl)c3)c21` the figure was -43.8% (active); with `C=CC(=O)NCc1ccc(Nc2nccc(-c3ccc(N4CCCC4)c(C#N)c3)n2)cc1`, 15.7% (inactive). With `COc1ccc(-c2nc3cc(Cl)c(Cl)cc3n2CC(=O)N=Nc2c(O)[nH]c3ccc(Cl)cc23)cc1`, the growth is -40.1% (active).

`O=S1(=O)N(Cc2ccccc2)[C@@H](Cc2ccccc2)C2O[C@H]2[C@H](Cc2ccccc2)N1Cc1ccccc1` (some centres not stated): the growth was 6.52% (active). With `Cn1ccnc1C(=O)/C=C/c1ccc(C(=O)Nc2ccc(Cl)cc2)cc1` the figure was 12.1% (inactive). With `COc1ccc([C@H]2[C@H](O)C(=O)N2c2cc(OC)c(OC)c(OC)c2)cc1` the figure was 8.33% (active); with `Cc1oc(-c2ccc(Cl)cc2)nc1/C=C/C(=O)c1ccccc1`, 95% (inactive); with `COc1cc(/C=C/C(=O)Nc2ccc3c(c2)/C(=C\c2cccn2C)C(=O)N3)cc(OC)c1OC`, 47.4% (inactive). With `c1ccc(C(c2nc3ncncc3[nH]2)N2CSc3nc4ncncc4n3C2)cc1` (configuration not stated) the figure was 7.36% (active); with `COc1cc(-c2nc(-c3nc4cc(C(=O)c5ccccc5)ccc4[nH]3)cc3c2[nH]c2ccccc23)cc(OC)c1OC`, 93% (inactive).

For `COc1ccc(/C=C/C(=O)c2cc(OC)c(OC)c(OC)c2)cc1OCC(=O)Nc1nc2ccc(OC(F)(F)F)cc2s1`, the growth is 55.1% (inactive).

Source of the values: PubChem BioAssay (NCI).
